{"source": "PubChem BioAssay", "key": {"[1]": {"tested_on": "Plasmodium falciparum Sir2 (PF13_0152, Sir2A)", "assay": "Plasmodium falciparum Sir2A binding compounds – biochemical, small-molecule microarray, 635 nm fluorescence, primary screen (AID 1098);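 further: score merges spot fluorescence intensity with its signal-to-noise ratio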", "details": "fluorescence 635 nm, higher = more signal"}, "[2]": {"assay": "probe aDKK1 binding to arrayed compounds – biochemical, biotinylated probe, 635/667 nm fluorescence, primary screen (AID 1099);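 further: score merges 667nm spot fluorescence with signal to noise across triplicate slides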", "details": "small-molecule microarray, higher = more signal"}, "[3]": {"assay": "probe aCHRDL2 binding to arrayed compounds – biochemical, biotinylated probe, 635/667 nm fluorescence, primary screen (AID 1100)", "details": "small-molecule microarray, higher = more signal"}, "[4]": {"assay": "change in splice reporter luminescence, either direction, cell-based, HEK293, spliceosome inhibition project, primary screen (AID 1101);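 further: HEK293 cells carrying a splicing-competent luciferase reporter gene; test concentration not given here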", "details": "HEK293 splicing luciferase reporter, 24 h, higher = more signal, called active from +8 up or from −8 down"}, "[5]": {"target": "Fibroblast growth factor 10 (Homo sapiens) (UniProt O15520)", "sequence (O15520 whole entry, looked up)": "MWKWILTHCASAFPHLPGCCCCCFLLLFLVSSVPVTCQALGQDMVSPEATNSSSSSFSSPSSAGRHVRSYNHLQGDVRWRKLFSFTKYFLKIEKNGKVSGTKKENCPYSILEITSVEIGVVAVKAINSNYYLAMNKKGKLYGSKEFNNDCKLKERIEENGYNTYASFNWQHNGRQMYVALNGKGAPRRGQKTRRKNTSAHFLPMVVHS", "assay": "compounds binding fibroblast growth factor 10 – biochemical, small-molecule microarray, 635 nm fluorescence, primary screen (AID 1102)", "details": "FGF10 binding, fluorescence 635 nm, higher = more signal"}, "[6]": {"tested_on": "glycogen synthase kinase-3 (GSK3A per assay name; protocol says GSK3B)", "assay": "compounds binding glycogen synthase kinase-3 – biochemical, small-molecule microarray, 635 nm fluorescence, GSK3A, primary screen (AID 1103); further: the record names both GSK3A and GSK3B", "details": "fluorescence 635 nm, higher = more signal"}, "[7]": {"target": "Epidermal growth factor receptor (Homo sapiens) (UniProt P00533)", "sequence (P00533 whole entry, looked up)": "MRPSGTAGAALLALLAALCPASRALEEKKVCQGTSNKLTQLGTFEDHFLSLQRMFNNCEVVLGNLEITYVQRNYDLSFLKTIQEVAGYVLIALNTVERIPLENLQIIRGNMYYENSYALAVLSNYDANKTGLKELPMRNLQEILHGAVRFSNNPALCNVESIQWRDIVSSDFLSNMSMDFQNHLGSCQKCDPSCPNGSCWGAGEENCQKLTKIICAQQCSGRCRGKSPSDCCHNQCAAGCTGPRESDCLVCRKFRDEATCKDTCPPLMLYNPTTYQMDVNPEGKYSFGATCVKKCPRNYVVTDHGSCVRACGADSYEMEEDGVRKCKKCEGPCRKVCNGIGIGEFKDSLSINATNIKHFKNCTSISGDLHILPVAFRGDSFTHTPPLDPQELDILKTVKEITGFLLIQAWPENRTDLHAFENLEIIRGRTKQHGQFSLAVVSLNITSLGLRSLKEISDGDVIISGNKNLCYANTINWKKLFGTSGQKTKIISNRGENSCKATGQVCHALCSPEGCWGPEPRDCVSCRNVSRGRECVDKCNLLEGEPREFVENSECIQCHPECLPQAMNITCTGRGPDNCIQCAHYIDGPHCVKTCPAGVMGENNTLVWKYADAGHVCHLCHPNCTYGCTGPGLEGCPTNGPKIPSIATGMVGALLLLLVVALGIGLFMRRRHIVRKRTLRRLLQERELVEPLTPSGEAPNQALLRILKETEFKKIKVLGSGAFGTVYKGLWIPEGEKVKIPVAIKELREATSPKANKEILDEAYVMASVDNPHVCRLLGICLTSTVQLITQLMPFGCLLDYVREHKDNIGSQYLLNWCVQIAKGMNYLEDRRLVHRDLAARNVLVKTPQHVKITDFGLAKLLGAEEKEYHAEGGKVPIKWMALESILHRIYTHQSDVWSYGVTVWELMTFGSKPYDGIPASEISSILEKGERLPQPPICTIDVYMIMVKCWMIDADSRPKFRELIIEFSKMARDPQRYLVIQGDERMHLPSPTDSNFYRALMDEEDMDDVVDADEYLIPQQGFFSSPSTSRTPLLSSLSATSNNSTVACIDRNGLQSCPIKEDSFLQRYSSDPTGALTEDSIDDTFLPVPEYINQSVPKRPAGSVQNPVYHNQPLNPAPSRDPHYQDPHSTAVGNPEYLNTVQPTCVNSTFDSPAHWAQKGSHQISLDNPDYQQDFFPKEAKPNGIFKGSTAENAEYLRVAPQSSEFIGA", "assay": "compounds binding epidermal growth factor receptor – biochemical, small-molecule microarray, 635 nm fluorescence, primary screen (AID 1104);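 further: score merges 667 nm emission intensity with spot signal to noise over triplicate slides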", "details": "EGFR binding, higher = more signal"}, "[8]": {"target": "Follistatin-related protein 3 (Homo sapiens) (UniProt O95633)", "sequence (O95633 whole entry, looked up)": "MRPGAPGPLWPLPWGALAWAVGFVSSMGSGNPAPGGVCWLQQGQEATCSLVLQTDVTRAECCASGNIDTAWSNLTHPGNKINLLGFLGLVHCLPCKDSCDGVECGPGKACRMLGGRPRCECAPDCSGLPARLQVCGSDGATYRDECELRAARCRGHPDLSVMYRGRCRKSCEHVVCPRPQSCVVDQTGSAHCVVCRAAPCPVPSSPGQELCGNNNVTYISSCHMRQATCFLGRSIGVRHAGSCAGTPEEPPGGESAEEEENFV", "assay": "compounds binding follistatin-related protein 3 – biochemical, small-molecule microarray, 635 nm fluorescence, primary screen (AID 1105);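 further: score merges emission near 667 nm and signal to noise per printed spot across three slides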", "details": "FSTL3 binding, higher = more signal"}, "[9]": {"target": "Dickkopf-related protein 1 (Homo sapiens) (UniProt O94907)", "sequence (O94907 whole entry, looked up)": "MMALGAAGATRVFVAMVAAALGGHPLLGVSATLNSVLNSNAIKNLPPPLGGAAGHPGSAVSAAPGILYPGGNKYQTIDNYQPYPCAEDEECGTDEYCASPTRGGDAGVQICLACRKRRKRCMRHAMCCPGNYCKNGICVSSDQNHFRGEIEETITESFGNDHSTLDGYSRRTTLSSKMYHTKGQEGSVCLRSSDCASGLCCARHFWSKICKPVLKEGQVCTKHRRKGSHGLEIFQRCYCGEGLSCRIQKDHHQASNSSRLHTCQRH", "assay": "small molecules binding DKK1 protein – biochemical, small-molecule microarray, 635 nm fluorescence scan, primary screen (AID 1106);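 further: score merges emission near 667 nm with signal to noise over three replicate slides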", "details": "higher = more signal"}, "[10]": {"tested_on": "Inhibin beta A chain (activin A)", "assay": "small molecules binding activin A – biochemical, small-molecule microarray, 635 nm fluorescence scan, primary screen (AID 1107);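 further: mouse activin A protein probed at 4.33 µg/mL on printed slides; score merges bound-protein fluorescence near 667 nm with spot signal-to-noise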", "details": "INHBA, higher = more signal"}, "[11]": {"tested_on": "Human papillomavirus type 1a protein E7 (residues 44-93)", "assay": "small molecules binding HPV E7 44-93 – biochemical, small-molecule microarray, residues 44-93, 635 nm fluorescence, primary screen (AID 1108);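 further: E7 fragment applied at 1 µg/mL in TBST for 1 h at 4 C; score combines spot fluorescence with its signal to noise ratio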", "details": "fluorescence 635 nm, higher = more signal"}, "[12]": {"assay": "hepatitis C replication reporter changes, two-sided – Huh7 cells, luciferase reporter, HCV replication inhibitor project, primary screen (AID 1109);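 further: huh7 hepatoma cells harbouring a luciferase neomycin HCV replicon reporter; test concentration not given here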", "details": "Huh7 HCV replicon luciferase reporter, 48 h; higher = more signal"}, "[13]": {"target": "Left-right determination factor 2 (Homo sapiens) (UniProt O00292)", "sequence (O00292 whole entry, looked up)": "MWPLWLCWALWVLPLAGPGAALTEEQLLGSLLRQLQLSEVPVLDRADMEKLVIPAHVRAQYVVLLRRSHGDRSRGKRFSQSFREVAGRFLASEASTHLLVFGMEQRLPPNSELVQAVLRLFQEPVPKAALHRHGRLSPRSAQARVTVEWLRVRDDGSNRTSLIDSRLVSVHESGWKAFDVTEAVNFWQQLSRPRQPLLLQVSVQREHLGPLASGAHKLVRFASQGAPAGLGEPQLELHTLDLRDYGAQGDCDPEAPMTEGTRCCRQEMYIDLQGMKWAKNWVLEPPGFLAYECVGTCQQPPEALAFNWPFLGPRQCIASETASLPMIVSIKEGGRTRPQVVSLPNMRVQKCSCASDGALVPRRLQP", "assay": "small molecules binding LEFTY2 protein – biochemical, small-molecule microarray, 635 nm fluorescence scan, primary screen (AID 1110)", "details": "higher = more signal"}, "[14]": {"target": "Calmodulin-1 (Homo sapiens) (UniProt P0DP23)", "assay": "small molecules binding calmodulin-1 with EGTA – biochemical, small-molecule microarray, Cy5-labelled CALM1, profiling panel (AID 1111);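 further: labelled calmodulin applied in Tris saline Tween buffer holding calcium plus EGTA and DTT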", "details": "Cy5-CALM1 binding fluorescence, higher = more signal"}, "[15]": {"target": "Calmodulin-1 (Homo sapiens) (UniProt P0DP23)", "assay": "small molecules binding Ca-loaded calmodulin-1 – biochemical, small-molecule microarray, Cy5-labelled CALM1, plus calcium, artefact control for SMM control-protein annotation, profiling panel (AID 1112);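 further: score merges spot fluorescence with signal to noise from triplicate slides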", "details": "Cy5-CALM1 binding fluorescence, higher = more signal"}, "[16]": {"assay": "probe aWnt5a binding to arrayed compounds – biochemical, biotinylated probe, 635/667 nm fluorescence, primary screen (AID 1113);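 further: score merges 667 nm fluorescence intensity with signal-to-noise per printed feature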", "details": "small-molecule microarray, higher = more signal"}, "[17]": {"assay": "probe aShh binding to arrayed compounds – biochemical, biotinylated probe, 635/667 nm fluorescence, primary screen (AID 1114);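 further: probe is biotin-labelled aShh protein from a stem cell growth factor screen; measures binding of labelled protein to compounds printed on the slide; score merges feature fluorescence at 667 nm with signal-to-noise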", "details": "small-molecule microarray, higher = more signal"}, "[18]": {"assay": "probe aNog binding to arrayed compounds – biochemical, biotinylated probe, 635/667 nm fluorescence, primary screen (AID 1115);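 further: probe is biotinylated aNog protein used at 0.15 µg/mL for 1 h at 4 C; z-score combines 667 nm fluorescence of each spot with its signal to noise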", "details": "small-molecule microarray, higher = more signal"}, "[19]": {"target": "Torsin-1A-interacting protein 1 (Homo sapiens) (UniProt Q5JTV8)", "sequence (Q5JTV8 whole entry, looked up)": "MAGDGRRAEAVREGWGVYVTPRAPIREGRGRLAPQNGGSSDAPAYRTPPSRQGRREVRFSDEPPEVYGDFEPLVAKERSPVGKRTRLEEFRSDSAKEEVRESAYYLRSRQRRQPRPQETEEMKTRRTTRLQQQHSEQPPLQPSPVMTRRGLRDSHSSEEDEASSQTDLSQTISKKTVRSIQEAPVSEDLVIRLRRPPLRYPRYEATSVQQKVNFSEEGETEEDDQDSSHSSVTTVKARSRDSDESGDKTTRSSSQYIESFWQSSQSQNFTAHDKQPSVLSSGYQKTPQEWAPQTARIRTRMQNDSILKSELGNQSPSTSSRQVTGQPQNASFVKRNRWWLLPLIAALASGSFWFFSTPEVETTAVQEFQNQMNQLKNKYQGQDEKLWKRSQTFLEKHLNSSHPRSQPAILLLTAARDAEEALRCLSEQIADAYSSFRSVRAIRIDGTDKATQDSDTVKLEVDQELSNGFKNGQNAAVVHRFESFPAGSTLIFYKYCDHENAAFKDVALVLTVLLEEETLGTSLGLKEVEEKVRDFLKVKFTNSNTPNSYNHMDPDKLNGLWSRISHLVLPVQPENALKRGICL", "assay": "compound microarray binding of lysate hLAP1 – cell lysate, small-molecule microarray, COS7 lysate, 635/667 nm fluorescence, primary screen (AID 1116)", "details": "635 nm fluorescence, higher = more signal"}, "[20]": {"target": "Alpha-bungarotoxin (Bungarus multicinctus) (UniProt P60615)", "sequence (P60615 whole entry, looked up)": "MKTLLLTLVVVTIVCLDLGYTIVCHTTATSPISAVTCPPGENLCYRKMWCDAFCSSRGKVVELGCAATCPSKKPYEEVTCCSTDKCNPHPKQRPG", "assay": "compounds binding labelled alpha-BTX control protein – biochemical, small-molecule microarray, Alexa647 label, 635/667 nm fluorescence, artefact control for SMM control protein annotation, profiling panel (AID 1117)", "details": "alpha-BTX-A647 binding fluorescence, higher = more signal"}}, "note": "“And” between values parts separate entries of the source, which are not always exact repeats. Identical values can stand only once. The source made the active and inactive calls.", "data": [{"smiles": "C=C[C@H](OC)[C@@H](O)c1ccc(O)c(F)c1", "values": [{"measurement": "composite z-score", "setting": "[1]", "value": "1.2 and -1.38"}, {"measurement": "composite z-score", "setting": "[2]", "value": "-0.48 and -0.349"}, {"measurement": "composite z-score", "setting": "[3]", "value": "0.7 and 0.65"}, {"measurement": "z-score", "setting": "[4]", "value": "-0.257 (inactive) and 0.0293 (inactive)"}, {"measurement": "composite z-score", "setting": "[5]", "value": "-1.35 and -1.61"}, {"measurement": "composite z-score", "setting": "[6]", "value": "-2.09 and -1.69"}, {"measurement": "composite z-score", "setting": "[7]", "value": "-2.36 and -1.75"}, {"measurement": "composite z-score", "setting": "[8]", "value": "-1.89 and -1.94"}, {"measurement": "composite z-score", "setting": "[9]", "value": "-2 and -1.4"}, {"measurement": "composite z-score", "setting": "[10]", "value": "-1.87 and -1.2"}, {"measurement": "composite z-score", "setting": "[11]", "value": "-1.18 and -1.38"}, {"measurement": "z-score", "setting": "[12]", "value": "0.156 and -0.114"}, {"measurement": "composite z-score", "setting": "[13]", "value": "-2.27 and -2.63"}, {"measurement": "composite z-score", "setting": "[14]", "value": "-1.27 and -0.866"}, {"measurement": "composite z-score", "setting": "[15]", "value": "-0.625 and -0.713"}, {"measurement": "composite z-score", "setting": "[16]", "value": "-0.244 and -0.356"}, {"measurement": "composite z-score", "setting": "[17]", "value": "-0.262 and -0.282"}, {"measurement": "composite z-score", "setting": "[18]", "value": "-0.173 and -0.8"}, {"measurement": "composite z-score", "setting": "[19]", "value": "-0.753 and -1.81"}, {"measurement": "composite z-score", "setting": "[20]", "value": "-1.36 and -0.191"}]}, {"smiles": "C[C@@H]1CC[C@H]2C(=O)O[C@H](CN=[N+]=[N-])CN2[C@H]1c1ccc(Br)cc1", "values": [{"measurement": "composite z-score", "setting": "[1]", "value": "-0.0157 and 0.121"}, {"measurement": "composite z-score", "setting": "[2]", "value": "0.117 and -0.31"}, {"measurement": "composite z-score", "setting": "[3]", "value": "-0.444 and -0.466"}, {"measurement": "z-score", "setting": "[4]", "value": "0.254 (inactive) and -0.0654 (inactive)"}, {"measurement": "composite z-score", "setting": "[5]", "value": "0.152 and -0.213"}, {"measurement": "composite z-score", "setting": "[6]", "value": "-0.267 and -0.529"}, {"measurement": "composite z-score", "setting": "[7]", "value": "0.0267 and 0.0063"}, {"measurement": "composite z-score", "setting": "[8]", "value": "-0.237 and -0.547"}, {"measurement": "composite z-score", "setting": "[9]", "value": "0.342 and -0.127"}, {"measurement": "composite z-score", "setting": "[10]", "value": "0.746 and 0.78"}, {"measurement": "composite z-score", "setting": "[11]", "value": "-0.322 and -0.172"}, {"measurement": "z-score", "setting": "[12]", "value": "-0.0944 and 0.335"}, {"measurement": "composite z-score", "setting": "[13]", "value": "0.0584 and 0.213"}, {"measurement": "composite z-score", "setting": "[14]", "value": "-0.425 and -0.201"}, {"measurement": "composite z-score", "setting": "[15]", "value": "-0.306 and -0.544"}, {"measurement": "composite z-score", "setting": "[16]", "value": -0.124}, {"measurement": "composite z-score", "setting": "[17]", "value": "-0.174 and -0.0769"}, {"measurement": "composite z-score", "setting": "[18]", "value": "0.0078 and -0.196"}, {"measurement": "composite z-score", "setting": "[19]", "value": "-0.21 and 0.116"}, {"measurement": "composite z-score", "setting": "[20]", "value": "0.089 and 0.397"}]}, {"smiles": "C=CCN(C(=O)C1N(CCOCCO)C(=O)C2C(C(=O)O)C3C=CC21O3)c1ccc(OC)cc1", "note": "(stereo not given)", "values": [{"measurement": "composite z-score", "setting": "[1]", "value": "-0.703 and 0.492"}, {"measurement": "composite z-score", "setting": "[2]", "value": "0.0448 and 0.214"}, {"measurement": "composite z-score", "setting": "[3]", "value": "0.787 and 1.07"}, {"measurement": "z-score", "setting": "[4]", "value": "0.503 (inactive) and 0.116 (inactive)"}, {"measurement": "composite z-score", "setting": "[5]", "value": "-1.53 and -1.43"}, {"measurement": "composite z-score", "setting": "[6]", "value": "-0.805 and -0.855"}, {"measurement": "composite z-score", "setting": "[7]", "value": "-1.33 and -3.15"}, {"measurement": "composite z-score", "setting": "[8]", "value": "-2.58 and -2.06"}, {"measurement": "composite z-score", "setting": "[9]", "value": "-1.83 and -2.76"}, {"measurement": "composite z-score", "setting": "[10]", "value": "-3.52 and -4.08"}, {"measurement": "composite z-score", "setting": "[11]", "value": "-0.754 and -1.72"}, {"measurement": "z-score", "setting": "[12]", "value": "0.51 and -0.102"}, {"measurement": "composite z-score", "setting": "[13]", "value": "-2.03 and -2.77"}, {"measurement": "composite z-score", "setting": "[14]", "value": "-0.315 and -1.35"}, {"measurement": "composite z-score", "setting": "[15]", "value": "0.538 and -0.237"}, {"measurement": "composite z-score", "setting": "[16]", "value": "-0.2 and -0.214"}, {"measurement": "composite z-score", "setting": "[17]", "value": "-0.221 and -0.195"}, {"measurement": "composite z-score", "setting": "[18]", "value": "0.406 and 0.669"}, {"measurement": "composite z-score", "setting": "[19]", "value": "1.38 and -0.149"}, {"measurement": "composite z-score", "setting": "[20]", "value": "-1.18 and -2.65"}]}, {"smiles": "C=CCN(Cc1ccccc1)C(=O)C(c1cccs1)N(C(=O)/C=C\\C(=O)O)c1c(Cl)cccc1CO", "note": "(stereo not given)", "values": [{"measurement": "composite z-score", "setting": "[1]", "value": "-1.01 and -1.02"}, {"measurement": "composite z-score", "setting": "[2]", "value": "-0.833 and 0.0042"}, {"measurement": "composite z-score", "setting": "[3]", "value": "0.898 and 0.996"}, {"measurement": "z-score", "setting": "[4]", "value": "0.395 (inactive) and -0.0385 (inactive)"}, {"measurement": "composite z-score", "setting": "[5]", "value": "-1.96 and -1.73"}, {"measurement": "composite z-score", "setting": "[6]", "value": "-1.09 and -1.76"}, {"measurement": "composite z-score", "setting": "[7]", "value": "-1.63 and -1.36"}, {"measurement": "composite z-score", "setting": "[8]", "value": "-1.27 and -2.07"}, {"measurement": "composite z-score", "setting": "[9]", "value": "-2.01 and -2.62"}, {"measurement": "composite z-score", "setting": "[10]", "value": "-3.32 and -2.86"}, {"measurement": "composite z-score", "setting": "[11]", "value": "-1.63 and -2.43"}, {"measurement": "z-score", "setting": "[12]", "value": "-0.68 and -0.803"}, {"measurement": "composite z-score", "setting": "[13]", "value": "-0.682 and -3.86"}, {"measurement": "composite z-score", "setting": "[14]", "value": "-0.374 and -0.222"}, {"measurement": "composite z-score", "setting": "[15]", "value": "0.58 and 0.911"}, {"measurement": "composite z-score", "setting": "[16]", "value": "-0.12 and -0.298"}, {"measurement": "composite z-score", "setting": "[17]", "value": "-0.212 and -0.366"}, {"measurement": "composite z-score", "setting": "[18]", "value": "-0.153 and 0.103"}, {"measurement": "composite z-score", "setting": "[19]", "value": "-1.51 and -0.936"}, {"measurement": "composite z-score", "setting": "[20]", "value": "-0.974 and -2.03"}]}]}
